High-throughput results: PubChem, National Center for Advancing Translational Sciences (NCATS)
Giardia killer = kills Giardia lamblia. Giardia lamblia trophozoite viability. activity change, % at 7.66 µM, hits read low. 340,000 tested, 0.15% active; in the data active = activity change below about -80%; inconclusive = between about -30% and that limit;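 note: parasites exposed to compound for two days anaerobically before the ATP read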
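Anaerobic 48 hrs incubation at 37 deg C of 100 trophozoites/well with test compounds; ATPLite 1-Step luminescence, 15-30 min RT, reports cellular ATP as viability.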
Sfp inh = Sfp phosphopantetheinyl transferase inhibition; Biochemical Sfp PPTase activity, qHTS; Potency, µM, inactives show largest response in the series, negative = inhibition, most hits filed as inhibitors; 310,000 tested, 3.5% active; AID 1490;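 note: the enzyme is Sfp with the accession as filed and its product quenches rhodamine fluorescence; potency is the fitted concentration of half-maximal effect; 0% = enzyme reaction without inhibitor and -100% = no enzyme wells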
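Fluorescence-quenching assay with 15 nM Sfp, 5 uM rhodamine-CoA and 12.5 uM BHQ-2-labelled ybbR peptide in pH 7.6 Hepes/MgCl2 buffer. Enzyme was pre-incubated with compound for 15 min at room temperature. Rate was taken from the 30-min fluorescence change (525/598 nm).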
Coupling enz = inhibits coupling enzyme system, counter-screen for aldolase hits; coupling enzyme system counterscreen, AmpLite Red fluorescence; activity change, negative = inhibition, % at 58.2 µM, hits read low; 290,000 tested, 0.67% active; in the data active = activity change below about -30%
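Counterscreen of the coupled detection system alone, without aldolase: glyceraldehyde-3-phosphate coupling enzymes plus AmpLite Red readout. Compounds at 57.5 uM final, 10 min RT preincubation, 20 min RT reaction, fluorescence 525/598 nm.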
ELG1 repair inh = ELG1-dependent DNA repair inhibition | HEK293T ELG1-luciferase reporter, luminescence, 16 h; DNA damage induced by 5-fluorouridine | Potency, µM (highest dose often 46.1 µM), without a hit: at the highest dose activity change, negative = inhibition, most hits filed as inhibitors | 330,000 tested, 2.3% active | AID 504467; note: potency is the fitted concentration of half-maximal effect; nearly all actives have a fitted effect of over 55% in size
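5-Fluorouridine DNA damage + compound/DMSO, 2,000 cells/well, 16 h, 37 °C/5% CO2. ONE-Glo, 30 min RT, luminescence. Readout = decrease in reporter signal.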
* marks the source's active call; other numbers are inactive results; ? = inconclusive; / = not tested or not shown. In the library only some 5.5% were active in any assay of this set; here they are far more common. Unless noted, calls come from the whole dose curve; as a rule, active = well fitted curve in the direction sought with a large enough effect; inconclusive = small, poorly fitted or top-dose-only effect, or another doubt; inactive = no such curve, though single readings can be large; an effect the other way counts as inactive or inconclusive. Unless noted, % is set by controls: 0 for no effect and ±100 for the full control effect.

SMILES	Giardia killer	Sfp inh	Coupling enz	ELG1 repair inh
CCOc1ccc(S(=O)(=O)NCCC(=O)N2CC=C(c3ccccc3)CC2)cc1	-1.3	/	/	?
CN(/N=C/c1ccccc1O)C(=S)c1ccccc1	13.5	?	0.8	?
O=C(N/N=C/c1ccncc1)c1ccccc1OCc1ccc(Br)cc1	9.8	-3.4%	-2.4	7.31µM*
CCCC(=O)Nc1sc2c(c1C(=O)OCC)CC(C)(C)OC2	3.7	9.6%	1.2	7.3µM*
CCOC(=O)CSC1=C(C#N)C(=O)NC2(CCCCC2)S1	17.7	50.1µM*	5.2	-7.7%
COc1ccccc1CNCC(=O)Nc1cc(S(=O)(=O)N2CCOCC2)ccc1Cl	-13.1	/	/	20.6µM*
O=C(Nc1cccc(NC(=O)c2cncc(Br)c2)c1)c1cncc(Br)c1	30.0	-11.9%	-1.6	20.6µM*
Cc1ccc(S(=O)(=O)NNc2nnc(C)c(=O)[nH]2)cc1	-4.0	5.62µM*	1.2	1.7%
C=CC[C@@H](Cc1ccc(F)cc1)C(=O)OC[C@@H]1CCCN1C(=O)[C@@H](CC=C)CC(=O)N[C@H](CO)Cc1ccccc1	-2.3	/	/	20.6µM*
CN1CCN(c2ncc3nc(CCc4ccccc4)c(=O)n(CCC#N)c3n2)CC1	/	12.3%	3.7	/
O=S(=O)(c1ccccc1)N1CCN=C1SCc1ccccc1Cl	-18.2	-14.9%	-40.0*	-1.6%
CCOc1ccc(/C(C)=N/N2C(=O)C(CC(=O)Nc3ccc(OC)cc3[N+](=O)[O-])SC2=Nc2cccc(C)c2C)cc1 (stereo not given)	4.8	-9.1%	-0.6	6.5%
COc1ccc(OC)c(C2CC(=O)N3CN(c4cccc(Cl)c4)CSC3=C2C#N)c1 (stereo not given)	4.5	10µM*	-6.1	11.2%
O=C(Nc1ccccc1[N+](=O)[O-])c1cc2ccccc2nc1Cl	-3.7	5.5%	4.4	13.4%
CCC(c1ccc(O)c(O)c1)C(CC)c1ccc(O)c(O)c1 (stereo not given)	-1.8	/	/	/
CN(C(=O)c1cccc(NC(=O)C2CCN(C(=O)OC(C)(C)C)CC2)c1)C1CCCCC1	7.7	/	/	23.1µM*
COc1cc(CNCCO)cc(Cl)c1OCc1ccc(Cl)cc1Cl	-17.9	20µM*	-15.5	2.3%
O=C(c1ccc(Cn2c(=S)[nH]c3ccc(N4CCOCC4)cc3c2=O)cc1)N1CCN(c2ccc(F)cc2)CC1	-7.7	5.7%	-3.1	?
O=C(NCCCN1CCOCC1)c1ccc(NS(=O)(=O)c2ccccc2)cc1	9.6	6.8%	/	-8.4%
CCc1nc2ccccc2c(C(=O)OCc2nc3ccccc3c(=O)[nH]2)c1C	-0.7	/	/	13µM*
COc1ccc2c(c1)CC/C(=C\c1ccc(OC)c(Cn3cccn3)c1)C2=O	-7.3	44.7µM*	-6.6	?
O=C(O)C(Cc1ccccc1N(CCO)CCO)N1C(=O)c2ccccc2C1=O (stereo not given)	0.2	/	/	/
N#C/C(=C/c1ccc(N2CCOCC2)o1)c1nc2ccccc2[nH]1	-0.6	20µM*	-24.5	?
COc1cccc([C@@H]2Oc3ccc(OC)cc3C[C@H]2OC(=O)NS(=O)(=O)c2ccc(C)cc2)c1	/	-5.2%	-1.7	/
COc1ccc(Cn2c(N)c(C#N)c3nc4ccccc4nc32)cc1OC	14.6	16.2%	-1.3	-6.7%
SMILES	Giardia killer	Sfp inh	Coupling enz	ELG1 repair inh
CC(=O)CSc1ncnc2nc[nH]c12	-5.2	0.1%	1.0	-7.0%
COc1ccc(N2CCN(C(=O)c3cccc(S(=O)(=O)N4CCCc5ccccc54)c3)CC2)cc1	-8.2	/	/	?
O=C1/C(=N\S(=O)(=O)c2cccs2)C([n+]2ccccc2)=C([O-])c2ccccc21	-7.1	16.0%	-51.4*	2.59µM*
COc1cccc(Cn2c(=O)c(-c3ccccc3)nc3cncnc32)c1	/	-17.3%	-0.9	/
CSCCC(NC(=O)c1ccc(Cl)cc1Cl)C(=O)NCc1ccncc1 (stereo not given)	-15.7	/	/	?
COc1cccc(C(c2cccc(OC)c2)c2ccccc2C(=O)O)c1	-15.0	/	/	/
Clc1ccc(CSc2nnc(-c3ccc4c(c3)OCO4)o2)cc1	-4.7	50.1µM*	1.3	0.4%
c1ccc(CCNc2nc(-c3ccncc3)nc3ccccc23)cc1	-6.7	?	-3.7	14.6µM*
COc1ccc(/C=N/NC(=O)c2nn(-c3ccccc3)c(=O)c3c(N)scc23)cc1	7.4	7.08µM*	-59.5*	?
CCOc1ccc(Cc2nccc3cc(OCC)c(OCC)cc23)cc1OCC	/	-10.1%	-3.0	/
Cc1ccc(S(=O)(=O)NCC(=O)N/N=C/c2ccc(Cl)cc2)cc1	-5.4	-2.3%	-0.5	10.7%
O=C1COc2ccc(C(=O)c3ccccc3C(=O)O)cc2N1	13.4	27.5%	2.8	-6.1%
COc1cc(C(=O)Oc2ccc(C(=S)N3CCOCC3)cc2)cc(OC)c1OC	8.2	-15.5%	1.3	?
Cc1ccc2nc(SCC(=O)c3ccc(O)cc3O)[nH]c2c1	3.0	50.1µM*	-1.7	?
COc1ccc(Nc2nnc(C)c(=O)[nH]2)cc1	15.8	15.5%	-0.2	-4.1%
COc1cc(C(=O)N2CCN(C(=O)c3cc(-c4ccc(Br)cc4)n[nH]3)CC2)cc(OC)c1OC	30.9	1.6%	0.4	-9.7%
COC(=O)C1Cc2c([nH]c3ccccc23)C(C(C)C)N1 (stereo not given)	-9.6	-3.2%	-2.3	?
CCOc1ccc(/C=N/n2cc(-c3ccccc3)[nH]c2=S)cc1	-11.9	5.9%	-2.3	10.2%
CC(C)(C)NC(=O)CCN(/N=C/c1ccc([N+](=O)[O-])o1)C1=NS(=O)(=O)c2ccccc21	-92.4*	-10.4%	-5.0	?
CCOC(=O)c1ccc(-n2c(CN(CC)CC)nc3ccc([N+](=O)[O-])cc3c2=O)cc1	-6.8	22.4µM*	-1.7	7.0%
O=C(Nc1cc(NC(=O)c2ccccc2F)ccc1Cl)c1ccccc1	?	9.8%	-0.2	9.0%
CCOc1cc(C(=S)N2CCOCC2)ccc1OC(=O)c1ccccc1	3.5	79.4µM*	0.1	2.1%
CC(C(=O)NC1C=CS(=O)(=O)C1)N1C(=O)/C(=C/c2cccc(Cl)c2)SC1=S (stereo not given)	?	-7.5%	/	-9.3%
CC(=O)Nc1ccc(N2CCCC2)cc1	-12.5	39.8µM*	-31.5*	1.3%
O=C(O)CCC(=O)Nc1ccc(SSc2ccc(NC(=O)CCC(=O)O)cc2)cc1	4.4	17.8µM*	15.7	0.9%
CCC(=O)c1ccccc1OCCCN1CCC(Cc2ccccc2)CC1	10.1	?	1.1	-29.5%
CC1=C(/C=C/C(C)=C/C=C/C(C)=C/C=C/C=C(C)/C=C/C=C(C)/C=C/C(=O)[C@]2(C)CC(O)CC2(C)C)C(C)(C)CC(O)C1 (stereo not given in full)	/	10.8%	0.2	/
CCCNC(=O)c1nnsc1S(=O)(=O)c1ccc(Cl)cc1	-4.5	12.6µM*	-2.5	?
COCC(=O)N1CCC(Oc2ccc(C(=O)N(C)C(C)c3ccon3)cc2)CC1 (stereo not given)	20.1	2.3%	-4.5	12.1%
